# Tau fluor counter – Counterscreen qHTS for Inhibitors of Tau Fibril Formation, Fluorescence Polarization. tau K18 P301L Alexa594 fluorescence, heparin fibrillization. Potency, µM (titrated, usually from 57.7 µM), for inactives: at the highest dose activity change, negative = decrease. AID 1463, 2008. 280,000 compounds, 0.93% hits; also: potency is read from the fitted curve at half-maximal effect; nearly all actives have a fitted effect of over 55% in size
#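 Human tau K18 P301L (15 uM unlabeled, 0.24 uM Alexa 594-labeled) in 100 mM sodium acetate pH 7 with 20 uM heparin, 6 hr at 37 C. ThT 30 uM added, 1 hr ambient; Alexa 594 FP and total fluorescence read at 555/632 nm.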
# TexasRed fluor – Total Fluorescence Counterscreen for Inhibitors of the Interaction of Thyroid Hormone Receptor and Steroid Receptor Coregulator 2; 280,000 compounds, 0.29% hits; Potency, µM (titrated, usually from 106 µM), inactives show at the top dose fluorescence change, negative = quenching; AID 1479, 2009; TRb/SRC2 Texas Red total fluorescence interference; active = well fitted curve in either direction with a large enough effect; inconclusive = small, poorly fitted or top-dose-only effect; also: potency is read from the fitted curve at half-maximal effect
#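 Human TRβ ligand-binding domain (0.6 uM) and Texas Red SRC2 peptide (20 nM) in Tris buffer with 1 uM T3 and 5% DMSO were incubated with pinned compound for 5 hr at ambient temperature. Total fluorescence was computed as S + 2P (555/632 nm).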
# Tau fibril FP – qHTS for Inhibitors of Tau Fibril Formation, Fluorescence Polarization. Microtubule-associated protein tau (Homo sapiens), P10636. 280,000 compounds, 0.39% hits. AID 1468, 2008. K18 P301L tau heparin fibrillization, Alexa594 FP, 6 h. Potency, µM (highest dose often 57.7 µM), inactives show at the highest dose activity, negative = inhibition, hits mostly inhibitors; also: potency is read from the fitted curve at half-maximal effect; nearly all actives have a fitted effect of over 55% in size
# Target sequence (P10636 561-689 P618L limits assumed): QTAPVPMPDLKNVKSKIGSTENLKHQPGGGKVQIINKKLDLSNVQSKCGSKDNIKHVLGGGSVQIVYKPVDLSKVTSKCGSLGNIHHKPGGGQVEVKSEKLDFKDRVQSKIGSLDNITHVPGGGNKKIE
#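 Compound effects on tau fibrillization are measured by Alexa 594 fluorescence polarization (ex 555, em 632 nm). K18 P301L tau is used at 15 uM with 0.24 uM labeled tracer, and 20 uM heparin induces aggregation over 6 hr at 37 C.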
# TRb-SRC2 inh – qHTS for Inhibitors of the Interaction of Thyroid Hormone Receptor and Steroid Receptor Coregulator 2; Thyroid hormone receptor beta (Homo sapiens), P10828; TRbeta-SRC2 peptide binding, fluorescence polarization; receptor liganded with 1 µM T3; Potency, µM (titrated, usually from 106 µM), without a hit: at the top dose activity change, negative = inhibition, most hits filed as inhibitors; 280,000 compounds, 0.065% hits; AID 1469, 2008;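 also: potency is read from the fitted curve at half-maximal effect; plate controls were bound peptide for no effect and peptide without receptor for full effect; nearly all actives have a fitted effect of over 50% in size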
# Target sequence (P10828 whole entry, looked up): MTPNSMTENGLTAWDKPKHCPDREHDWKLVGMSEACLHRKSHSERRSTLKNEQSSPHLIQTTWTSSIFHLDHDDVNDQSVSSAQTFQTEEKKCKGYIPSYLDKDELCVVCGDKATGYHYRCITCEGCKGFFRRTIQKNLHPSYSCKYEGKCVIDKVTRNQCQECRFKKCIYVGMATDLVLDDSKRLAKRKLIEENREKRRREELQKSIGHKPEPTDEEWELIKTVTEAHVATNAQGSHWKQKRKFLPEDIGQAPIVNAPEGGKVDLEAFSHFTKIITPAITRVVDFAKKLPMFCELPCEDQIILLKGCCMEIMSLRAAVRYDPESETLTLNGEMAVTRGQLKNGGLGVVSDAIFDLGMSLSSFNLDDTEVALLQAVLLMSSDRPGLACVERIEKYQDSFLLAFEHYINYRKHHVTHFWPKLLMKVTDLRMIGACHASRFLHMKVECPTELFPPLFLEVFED
#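 Each compound concentration gave % activity, normalized to unbound and bound Texas Red SRC2 controls, from polarization read after 5 hr ambient incubation with T3-loaded human TRb LBD.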
# PNC assembly inh – High Content Assay for Compounds that inhibit the Assembly of the Perinucleolar Compartment. PC3M PTB-GFP, PNC prevalence imaging, 16 h; hits give low values. 140,000 compounds, 3.1% hits. activity change (PNC), negative = inhibition, % at 10 µM;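 active = readout at or below -70, meaning at least 70% loss of cells showing the perinucleolar compartment, a nuclear body marking cancer cells; inconclusive = readout between -30 and a set limit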;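 also: plate controls were DMSO wells for no effect and camptothecin positive control wells for full effect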
#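 Compounds are pinned in duplicate onto adhered PC3M cells stably expressing GFP-tagged PTB and incubated 16 h at 37 C. Cells are then fixed, nuclei stained with Hoechst, and PNC-positive cells counted.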
# Tau fibril ThT – qHTS for Inhibitors of Tau Fibril Formation, Thioflavin T Binding. Microtubule-associated protein tau (Homo sapiens), P10636. recombinant tau K18 P301L, heparin-induced fibrillization, ThT fluorescence. Potency, µM (highest dose often 57.4 µM), without a hit: at the highest dose activity, negative = inhibition, actives largely listed as inhibitors. 270,000 compounds, 2.1% hits. AID 1460, 2008; also: potency is read from the fitted curve at half-maximal effect; nearly all actives have a fitted effect of over 55% in size
#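 Fibril formation assay: tau K18 P301L at 15 uM with trace Alexa 594 label, heparin inducer 20 uM, pH 7 sodium acetate buffer, 37 C for 6 hr; endpoint ThT signal.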
# Active calls of the source: *; ? = inconclusive; / = not tested or not shown; [ ] = dose if it differs, or a comment. An excerpt weighted towards active compounds, which were near 4.6% of everything screened. Unless noted, calls follow the shape of the dose curve; as a rule, active = well fitted curve in the direction sought with a large enough effect; inconclusive = small, poorly fitted or top-dose-only effect, or another doubt; inactive = no such curve, though single readings can be large; an effect the other way counts as inactive or inconclusive. Unless noted, % is scaled to controls: 0 for no effect and ±100 for the full control effect.
SMILES,Tau fluor counter,TexasRed fluor,Tau fibril FP,TRb-SRC2 inh,PNC assembly inh,Tau fibril ThT
C=CCn1c(N)c(C(=O)NCC2CCCO2)c2nc3ccccc3nc21 (stereo not given),-7%,-2%,1%,0%,?,-6%
CCOC(=O)c1c(N)sc(C(=O)N2CCOCC2)c1C,0%,-5%,7%,-1%,-100*,3%
CN1CCc2c(sc3c2C(=O)NC(c2ccc(OC(=O)c4ccc(C(C)(C)C)cc4)cc2)N3)C1 (stereo not given),-19%,13%,-9%,-3%,/,?
Cc1cccc(-c2nc3c(cnn3-c3ccccc3)c(=O)n2-c2ccc(Br)cc2)c1,-16%,7%,-1%,7%,/,-10%
Cc1ccccc1-n1c(=O)/c(=C\c2ccco2)s/c1=C(/C#N)C(=O)Nc1ccccc1,-29%,-10%,?,?,30,16µM*
O=C(Nc1ccc(OCC(F)(F)C(F)F)cc1)c1ccncc1,-12%,-4%,5%,2%,/,-14%
O=C(N/N=C/c1c[nH]c2ccc(Br)cc12)c1ccc2c(c1)OCO2,18µM*[quencher],-5%,?,0%,/,?
COc1cc(O)c(NC(C)=O)c2nonc12,-15%,-2%,?,-29%,-88*,7.9µM*
O=C1C(=C(c2ccccc2)c2ccccc2)Nc2ccccc21,?,3%,-11%,9%,?,16µM*
CC(=O)/C(N=Nc1ccc2c(c1)OCCO2)=C(\C)O,-14%,-1%,0%,2%,/,10µM*
Cc1ccccc1N=C1NC(=O)/C(=C/c2cccn2C)S1,-29%,2%,-3%,7%,/,?
O=[N+]([O-])c1ccc(Cl)c(-c2ccc(/C=N/c3c(-c4ccco4)nc4ccccn34)o2)c1,-9%,3%,2%,0%,-25,?
CCSc1nnc(NC(=O)C(C)(C)C)s1,4%,0%,5%,-7%,-23,7%
Cc1ccc(CN(C(=O)COc2cccc(Cl)c2)c2ccccn2)o1,-4%,5%,-5%,-3%,/,1%
CC(C)(C)c1cc(/C=C(\C#N)C(N)=S)cc(C(C)(C)C)c1O,?,-2%,3%,8%,/,?
CC(C)(C)n1nnnc1C(c1ccc(Cl)cc1)N1CCCc2ccccc21 (stereo not given),-9%,1%,13%,6%,-88*,-1%
COC(=O)C(/C=N/OCc1ccc([N+](=O)[O-])cc1)NC(=O)c1cccc(Cl)c1 (stereo not given),?,-2%,-9%,-8%,-98*,-24%
C=C(C)C(=O)Nc1ccc(NC(C)C)cc1,-10%,0%,-2%,2%,/,-12%
O=C1CSC(=NC2CCCCC2)N1,-8%,1%,?,-5%,?,22µM*
CNc1cccc2c1C(=O)c1ccccc1C2=O,?,12%,-3%,-1%,-10,8.9µM*
CC(NC(=O)CCN1C(=O)c2ccccc2C1=O)c1ccc2c(c1)CCCC2 (stereo not given),-21%,2%,-1%,-3%,-113*,-12%
O=C(c1ccc2ccccc2n1)N1CCN(c2ccccc2)CC1,-8%,-1%,-2%,-5%,42,-9%
Cc1nnc2n1N=CC=C(C(C)(C)C)S2,3%,-2%,-4%,-1%,-29,-1%
CCc1nnc(SCc2cccc(Cl)c2)c2cc3sccc3n12,-29%,25µM*[quencher],-4%,-15%,/,?
COC(=O)c1ccc(COC(=O)c2ccc(CS(=O)(=O)c3ccc(C)cc3)cc2)cc1,-14%,0%,-3%,-8%,18,-6%
SMILES,Tau fluor counter,TexasRed fluor,Tau fibril FP,TRb-SRC2 inh,PNC assembly inh,Tau fibril ThT
c1cc2c(cc1-c1csc(NNC3=NCCCCC3)n1)OCCO2,?,0%,28µM*,-1%,/,25µM*
Cc1cc(C)nc(SCc2csc(-c3ccccc3)n2)n1,-18%,-2%,-12%,3%,31,?
O=C(NCc1ccccc1)c1ccc(Cl)cc1,-25%,-1%,-7%,-3%,/,/
CSc1ccc(CCNC(=O)CCn2c(=O)c3cccn3c3cccnc32)cc1,9%,-1%,0%,-1%,/,6%
CCc1ccc(N(C(=O)C(F)(F)F)C(C(=O)NC2CCCCC2)c2ccncc2)cc1 (stereo not given),-9%,-1%,8%,3%,?,-5%
O=C(CSc1nnc(SCc2cccc3ccccc23)s1)N/N=C/c1c[nH]c2ccccc12,3.5µM*[quencher],0%,14%,4%,9,-15%
CC(=O)Oc1cccc(/C=C2\Sc3ccccc3C2=O)c1,?,-7%,-8%,5%,/,10µM*
Cn1cc(/C=C2\SC(=S)N(NC(=O)c3ccccc3Cl)C2=O)c2ccccc21,-23%,2%,-19%,-11%,2,1.1µM*
N#CCCCN1C(=O)C(=C(C#N)C#N)c2ccccc21,?,2%,?,-1%,/,32µM*
COc1ccc(N=C2NC(=O)/C(=C/c3ccc(O)c(OC)c3)S2)cc1,?,-14%,4%,4%,38,3.5µM*
O=C(OCc1csc(Nc2ccccc2)n1)c1ccc(Cl)cc1,13µM*[quencher],-5%,?,-9%,14,?
CCN1c2ccccc2-c2nc(SCC(=O)Nc3cccc(C(F)(F)F)c3)ncc2S1(=O)=O,?,-2%,28µM*,-5%,/,13%
CCOC(=O)c1cc2c(ccn2C)n1Cc1ccc(Cl)cc1,-23%,-1%,-4%,0%,/,?
O=S1(=O)CCN(Cc2ccccc2C(F)(F)F)CC1,-4%,-4%,-4%,-5%,/,-3%
COc1ccccc1N1CCN(/N=C/c2cccc(OC)c2O)CC1,-4%,-4%,5%,-9%,/,-5%
CC(C)c1ccc(NC(=O)COC(=O)[C@H](CCC(N)=O)NC(=O)c2ccc(F)cc2)cc1,-21%,1%,-4%,1%,-12,-5%
Cc1ccccc1NC(=O)COC(=O)c1ccc(S(C)(=O)=O)c([N+](=O)[O-])c1,?,-6%,-2%,-9%,/,13µM*
O=C(NCc1ccccc1)/C(=N\O)c1ccccc1,-1%,1%,9%,-1%,?,-7%

# From PubChem
